From PubChem BioAssay come the findings set out here.

Experiment [1] relates to Plasmodium falciparum Sir2 (PF13_0152, Sir2A). Description: Plasmodium falciparum Sir2A binding compounds – biochemical, small-molecule microarray, 635 nm fluorescence, primary screen (AID 1098).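 Further: score merges spot fluorescence intensity with its signal-to-noise ratio.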 The note with it: fluorescence 635 nm, higher = more signal.
Experiment [2] is described as follows: probe aDKK1 binding to arrayed compounds – biochemical, biotinylated probe, 635/667 nm fluorescence, primary screen (AID 1099).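 Further: score merges 667nm spot fluorescence with signal to noise across triplicate slides; reference of the scale not given here.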 The note with it: small-molecule microarray, higher = more signal.
The nature of experiment [3]: probe aCHRDL2 binding to arrayed compounds – biochemical, biotinylated probe, 635/667 nm fluorescence, primary screen (AID 1100). The note with it: small-molecule microarray, higher = more signal.
Experiment [4] in a line: change in splice reporter luminescence, either direction, cell-based, HEK293, spliceosome inhibition project, primary screen (AID 1101).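 Further: HEK293 cells carrying a splicing-competent luciferase reporter gene; test concentration not given here.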 The note with it: HEK293 splicing luciferase reporter, 24 h, higher = more signal, called active from +8 up or from −8 down. (In a reporter assay the amount or activity of a reporter protein is the signal.)
For experiment [5], the target named is Fibroblast growth factor 10 (Homo sapiens) (UniProt O15520). Nature of the experiment: compounds binding fibroblast growth factor 10 – biochemical, small-molecule microarray, 635 nm fluorescence, primary screen (AID 1102). The note with it: FGF10 binding, fluorescence 635 nm, higher = more signal.
Fibroblast growth factor 10 (Homo sapiens), sequence (O15520 whole entry, looked up): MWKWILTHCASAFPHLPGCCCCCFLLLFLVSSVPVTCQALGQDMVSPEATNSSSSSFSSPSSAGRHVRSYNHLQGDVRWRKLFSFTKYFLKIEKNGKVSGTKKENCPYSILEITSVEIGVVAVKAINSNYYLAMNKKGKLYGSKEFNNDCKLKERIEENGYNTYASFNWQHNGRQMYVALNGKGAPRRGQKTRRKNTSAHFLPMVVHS
The test system of experiment [6] is glycogen synthase kinase-3 (GSK3A per assay name; protocol says GSK3B). Description: compounds binding glycogen synthase kinase-3 – biochemical, small-molecule microarray, 635 nm fluorescence, GSK3A, primary screen (AID 1103). Further: the record names both GSK3A and GSK3B. The note with it: fluorescence 635 nm, higher = more signal.
Experiment [7] has as its target Epidermal growth factor receptor (Homo sapiens) (UniProt P00533). Description: compounds binding epidermal growth factor receptor – biochemical, small-molecule microarray, 635 nm fluorescence, primary screen (AID 1104).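 Further: score merges 667 nm emission intensity with spot signal to noise over triplicate slides.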 The note with it: EGFR binding, higher = more signal.
The target in experiment [8] is Follistatin-related protein 3 (Homo sapiens) (UniProt O95633). Nature of the experiment: compounds binding follistatin-related protein 3 – biochemical, small-molecule microarray, 635 nm fluorescence, primary screen (AID 1105).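 Further: score merges emission near 667 nm and signal to noise per printed spot across three slides.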 The note with it: FSTL3 binding, higher = more signal.
Follistatin-related protein 3 (Homo sapiens), sequence (O95633 whole entry, looked up): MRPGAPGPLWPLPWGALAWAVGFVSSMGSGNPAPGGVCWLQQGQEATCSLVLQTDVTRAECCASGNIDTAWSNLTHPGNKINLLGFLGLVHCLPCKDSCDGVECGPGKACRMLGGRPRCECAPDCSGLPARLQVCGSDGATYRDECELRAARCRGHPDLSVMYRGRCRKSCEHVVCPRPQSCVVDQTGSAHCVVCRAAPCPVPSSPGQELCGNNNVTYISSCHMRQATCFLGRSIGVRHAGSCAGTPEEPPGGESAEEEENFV
Experiment [9] deals with Dickkopf-related protein 1 (Homo sapiens) (UniProt O94907). Nature of the experiment: small molecules binding DKK1 protein – biochemical, small-molecule microarray, 635 nm fluorescence scan, primary screen (AID 1106).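 Further: score merges emission near 667 nm with signal to noise over three replicate slides.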 The note with it: higher = more signal.
Dickkopf-related protein 1 (Homo sapiens), sequence (O94907 whole entry, looked up): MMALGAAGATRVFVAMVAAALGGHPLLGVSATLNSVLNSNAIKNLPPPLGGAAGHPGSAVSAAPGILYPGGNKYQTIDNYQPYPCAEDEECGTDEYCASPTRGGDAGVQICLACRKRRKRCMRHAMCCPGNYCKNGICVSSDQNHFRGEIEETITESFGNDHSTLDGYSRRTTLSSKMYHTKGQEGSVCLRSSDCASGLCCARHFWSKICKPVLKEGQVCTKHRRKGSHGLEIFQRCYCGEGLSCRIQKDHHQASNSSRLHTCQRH
Experiment [10] concerns Inhibin beta A chain (activin A). Nature of the experiment: small molecules binding activin A – biochemical, small-molecule microarray, 635 nm fluorescence scan, primary screen (AID 1107).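 Further: mouse activin A protein probed at 4.33 µg/mL on printed slides; score merges bound-protein fluorescence near 667 nm with spot signal-to-noise.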 The note with it: INHBA, higher = more signal.

“And” between values parts separate entries of the source, which are not always exact repeats. Equal values may be shown once. The source made the active and inactive calls.

Epidermal growth factor receptor (Homo sapiens), sequence (P00533 whole entry, looked up): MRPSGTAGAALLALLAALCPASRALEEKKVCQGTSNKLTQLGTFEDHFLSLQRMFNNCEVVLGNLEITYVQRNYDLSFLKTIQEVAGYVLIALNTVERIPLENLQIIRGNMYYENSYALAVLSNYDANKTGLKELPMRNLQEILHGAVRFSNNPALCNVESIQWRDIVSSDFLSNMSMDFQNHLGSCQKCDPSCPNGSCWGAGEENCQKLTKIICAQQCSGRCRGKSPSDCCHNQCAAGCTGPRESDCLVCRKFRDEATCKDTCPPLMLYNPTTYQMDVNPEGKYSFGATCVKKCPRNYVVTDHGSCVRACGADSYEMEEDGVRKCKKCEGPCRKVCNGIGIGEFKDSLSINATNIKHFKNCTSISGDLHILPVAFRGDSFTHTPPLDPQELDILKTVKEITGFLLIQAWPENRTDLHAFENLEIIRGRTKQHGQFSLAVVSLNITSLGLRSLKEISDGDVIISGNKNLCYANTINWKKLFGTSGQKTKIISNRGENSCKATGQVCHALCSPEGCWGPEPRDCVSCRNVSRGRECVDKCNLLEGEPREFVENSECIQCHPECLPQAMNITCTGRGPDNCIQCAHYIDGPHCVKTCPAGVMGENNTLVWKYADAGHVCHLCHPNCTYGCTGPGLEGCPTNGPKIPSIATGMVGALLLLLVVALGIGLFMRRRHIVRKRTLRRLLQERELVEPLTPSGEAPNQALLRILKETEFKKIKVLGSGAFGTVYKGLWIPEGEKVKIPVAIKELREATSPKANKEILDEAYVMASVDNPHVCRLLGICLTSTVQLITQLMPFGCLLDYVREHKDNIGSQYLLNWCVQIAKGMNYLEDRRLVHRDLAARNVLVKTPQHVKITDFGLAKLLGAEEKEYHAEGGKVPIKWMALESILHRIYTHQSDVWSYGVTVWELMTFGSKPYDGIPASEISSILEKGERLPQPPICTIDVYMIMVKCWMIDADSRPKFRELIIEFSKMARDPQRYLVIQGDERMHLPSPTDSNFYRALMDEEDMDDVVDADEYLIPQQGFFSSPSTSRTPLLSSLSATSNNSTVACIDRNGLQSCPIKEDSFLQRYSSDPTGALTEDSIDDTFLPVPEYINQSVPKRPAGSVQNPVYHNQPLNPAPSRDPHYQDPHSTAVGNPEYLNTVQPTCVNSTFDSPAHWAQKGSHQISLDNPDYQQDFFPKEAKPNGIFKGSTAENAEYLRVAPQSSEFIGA

Consider `C[C@@H]1CC[C@H]2C(=O)N3[C@@H](CC[C@@H](C)[C@@H]3c3ccc(-c4ccco4)cc3)C(=O)N2[C@H]1c1ccc(-c2ccco2)cc1`, for which the composite z-score in [1] was 1.22 and 1.69; in experiment [2], 0.289 and 0.596; in [3], 0.0051 and 1.11; in experiment [5] it was 0.765 and 1.37; in [6], 1.32 and 1.28; in experiment [7] it was 0.737 and 1.7. Also, the composite z-score in experiment [8] is 1.36 and 1.4; in experiment [9], 1.25 and 1.68; in experiment [10], 1.01 and 1.92. In addition, the z-score in [4] was -0.328 (inactive) and -1.24 (inactive).

As for `CCCNC(=O)OC[C@H]1O[C@H](CCON=C(C)CCC(=O)OC[C@H]2O[C@H](C#Cc3ccccc3)C=C[C@@H]2Oc2ccc(C)cc2)C=C[C@@H]1Oc1ccc(OC)cc1`, the composite z-score in [1] is 0.352; in experiment [2] it was -0.193; in [3], -0.148; in experiment [5], -0.397; in experiment [6], -0.952; in experiment [7] it was -0.501. For the same molecule, the figures for the composite z-score in experiment [8], in experiment [9] and in [10] were -0.637, -0.121 and 0.711, respectively. Moreover, in experiment [4], the z-score is -0.301 (inactive).

On to `CCOC(=O)[C@@H]1CC=C2CC1C(=O)N1CCC[C@@H]1[C@H]2O[Si](C)(C)C(C)(C)C` (stereo not given in full), for which the composite z-score was -0.632 and -0.617 in experiment [1]; -0.0776 and -0.228 in [2]; -0.0464 and -0.898 in experiment [3]; -0.182 and -1.24 in experiment [5]; -0.0945 and -1.32 in experiment [6]; -0.762 and -0.649 in [7]. For the same molecule, the composite z-score in experiment [8] was -0.552 and -0.744; in [9], 0.055 and -0.0246; in experiment [10] it was 0.401 and 0.933. Also, the z-score in [4] is 0.474 (inactive) and 0.337 (inactive).

Take `C=CCN(C(=O)C(c1cccs1)N(C(=O)/C=C\C(=O)O)c1ccc(CCO)cc1)C(C)(C)C` (stereo not given): the composite z-score is -0.202 and 0.938 in [1]; -0.123 and 0.0381 in [2]; 0.274 and 1.05 in experiment [3]; -0.99 and -2.19 in experiment [5]; -0.265 and -0.746 in [6]; -1.41 and -1.91 in experiment [7]. In addition, the composite z-score in [8] was -1.76 and -2.36; in [9] it was -2.48 and -2.7; in [10], -1.03 and -2.06. Also, the z-score in experiment [4] was -0.14 (inactive) and 0.253 (inactive).

Regarding `C=CCN(CCCC)C(=O)C1N(CCOCCO)C(=O)C2C(C(=O)O)C3C=CC21O3` (stereo not given), the composite z-score in [1] was 1.46 and 0.591; in experiment [2] it was -0.0203 and -0.336; in [3], 1.02 and 0.53; in experiment [5], -1.38 and -1.65; in experiment [6] it was -1.47 and -1.21; in [7] it was -1.89 and -1.27. Besides, the composite z-score was -1.5 and -2.25 in [8]; -3.09 and -1.87 in experiment [9]; -3.45 and -2.19 in experiment [10]. For the same molecule, the z-score in [4] was 0.391 (inactive) and 0.915 (inactive).

Take `C=C[C@@H](C)[C@H](O)c1ccc(O)c2ccccc12`: the composite z-score in experiment [1] is 1.09 and 0.905; in [2] it was -0.493 and -0.379; in experiment [3], -0.289 and 0.255; in experiment [5] it was -0.309 and -0.862; in [6], -0.347 and -0.958; in [7], 0.617 and -0.987. For the same molecule, the composite z-score in experiment [8] was 0.294 and -0.579; in [9] it was 0.481 and -0.33; in experiment [10], 1.53 and 1.13. The z-score in experiment [4] is 0.126 (inactive) and 0.292 (inactive).

On to `Cc1ccc(S(=O)(=O)N[C@@H]2COC(=O)CC=C[C@@H](C)[C@@H]3C=C[C@H](O)[C@@H](COC(=O)CC=C[C@H]2C)O3)cc1`, for which the composite z-score in experiment [1] is 0.527 and 0.241; in experiment [2] it was -0.553 and -0.331; in experiment [3], -1.15 and -0.466; in experiment [5] it was 0.606 and 0.174; in [6], 0.126 and 0.233; in experiment [7], 0.884 and 0.383. In addition, the composite z-score in [8] is 1.08 and 0.451; in [9] it was 1.13 and 0.389; in experiment [10], 1.03 and -0.134. The z-score in experiment [4] is -0.371 (inactive) and -1.35 (inactive).

On to `COC(=O)c1c2oc(c1C(=O)OC)C(=O)N[C@@H](Cc1ccccc1)Cn1cc(nn1)C1(CCCCC1)NC(=O)N[C@H](CO)CC2`, for which the composite z-score in [1] was 0.582 and 0.45; in experiment [2], 0.407 and -0.327; in [3], -0.287 and -0.366; in [5], 1.16 and 0.505; in [6], 0.86 and 0.41; in [7] it was 0.158 and 0.198. The composite z-score was 0.794 and 0.388 in experiment [8]; 0.749 and 0.194 in [9]; 0.728 and -0.0236 in experiment [10]. The z-score in experiment [4] is -0.55 (inactive) and -1.56 (inactive).

On to `C=CCN(C(=O)C1N(c2ccc(CCO)cc2)C(=O)C2C(C(=O)O)C3C=CC21O3)c1ccc(OC)cc1` (stereo not given), for which the composite z-score in experiment [1] was 1.07 and -0.0141; in experiment [2], -0.0654 and -0.638; in experiment [3], 0.581 and 0.683; in experiment [5] it was -0.0665 and -1.53; in [6], -0.313 and -1.1; in [7], -1.33 and -1.47. The composite z-score in experiment [8] was -1.01 and -0.528; in experiment [9] it was -1.35 and -0.641; in experiment [10], -2.09 and -3.41. Also, the z-score in experiment [4] was 0.119 (inactive) and -0.374 (inactive).

Regarding `CC(C)N1CC=CC23O[C@@H]4C=CCCOC(=O)C4[C@H]2C(=O)N(C(C)CO)[C@@H]3C1=O` (stereo not given in full), the composite z-score in experiment [1] was 0.966 and -0.2; in [2] it was 0.802 and -0.0438; in experiment [3], 1 and 0.404; in experiment [5], -0.858 and -0.457; in experiment [6], -0.132 and -0.547; in [7], -1.71 and -0.693. Further, the composite z-score in experiment [8] was -1.66 and -0.676; in experiment [9], -2.56 and -0.647; in experiment [10] it was 0.644 and 1.35. For the same molecule, the z-score in [4] was -1.6 (inactive) and -1.03 (inactive).

Regarding `C=CCN(CCCCC)C(=O)C1N(c2ccc(CCO)cc2)C(=O)C2C(C(=O)O)C3C=CC21O3` (stereo not given), the composite z-score was 0.122 and -0.0398 in [1]; -0.244 and -0.184 in [2]; 0.976 and 0.99 in [3]; -1.01 and -1.64 in experiment [5]; -1.29 and -1.34 in experiment [6]; -1.23 and -1.1 in experiment [7]. Also, the composite z-score in [8] is -0.937 and -1.43; in experiment [9] it was -1.6 and -1.19; in experiment [10] it was -1.49 and -1.34. Further, in [4], the z-score is -0.296 (inactive) and 0.494 (inactive).

Turning to `CCC[C@@H]1C[C@@]1(CCC)[C@@H](NC(=O)c1ccc(-c2ccccc2)cc1)c1cccc(Cl)c1`, the composite z-score in [1] was 1.21 and 0.366; in experiment [2], 1.34 and 0.898; in [3], 1.09 and 1.13; in [5], -0.592 and 0.143; in [6] it was -0.826 and -0.349; in [7] it was -0.346 and 0.0087. Further, the composite z-score in [8] was -0.46 and -0.339; in [9] it was -0.0916 and -0.455; in experiment [10] it was 1.53 and 0.896. In addition, the z-score in experiment [4] is -3.74 (inactive) and -1.69 (inactive).

With `C=CCN(C(=O)C1N(CCCCCCO)C(=O)C2C(C(=O)O)C3C=CC21O3)c1ccc(OC)cc1` (stereo not given), the composite z-score in experiment [1] was 1.04 and -1.32; in [2], 0.0787 and 0.332; in experiment [3], 1.27 and 1.18; in [5], -0.791 and -1.26; in experiment [6] it was -0.329 and -0.852; in [7], -2.79 and -2.32. Further, the composite z-score in experiment [8] is -2.58 and -1.84; in experiment [9] it was -2.84 and -2.35; in [10], -1.71 and -1.78. Besides, the z-score in [4] was -1.67 (inactive) and -0.118 (inactive).

Regarding `C[N+](C)(C)CCCCCCNC(=O)[C@H]1C[C@H]2C(=O)N[C@@H](CCCC[N+](C)(C)C)C(=O)N2[C@H]1c1ccc(O)cc1`, the composite z-score is 0.819 and 1.44 in experiment [1]; -0.359 and -0.0843 in experiment [2]; -0.304 and 0.224 in [3]; 0.508 and -0.456 in [5]; -0.253 and -0.528 in [6]; 0.28 and -0.409 in experiment [7]. Besides, the composite z-score in experiment [8] was 0.41 and -0.414; in experiment [9], 0.867 and 0.455; in experiment [10] it was 0.469 and 1.16. Also, the z-score in experiment [4] was -0.616 (inactive) and -0.146 (inactive).

Turning to `C=C[C@@H](OC)[C@H](O)c1ccc(O)c(F)c1`, the composite z-score was 0.767 and -0.815 in experiment [1]; -0.324 and -0.472 in experiment [2]; 0.576 and 0.268 in experiment [3]; -1.19 and -1.46 in [5]; -1.5 and -1.29 in [6]; -1.59 and -0.277 in experiment [7]. The composite z-score in [8] was -2.7 and -1.75; in [9], -1.37 and -0.856; in [10], -2.04 and -0.759. In addition, the z-score in [4] was -0.668 (inactive) and -2.09 (inactive).

Consider `CCOC(=O)C[C@H]1[C@H](OC(=O)c2ccccc2-c2ccccc2)[C@@H](NC(=O)Cc2ccc(OC)cc2)c2cc(OCCCO)ccc2N1C(=O)Cc1ccc(OC)cc1`, for which the composite z-score in experiment [1] was 0.463 and -0.568; in experiment [2] it was 0.659 and -0.038; in experiment [3] it was 0.675 and 0.58; in experiment [5], 0.57 and -0.0746; in [6] it was 0.348 and -0.607; in experiment [7], -0.111 and -0.847. Also, the composite z-score in [8] is 0.223 and -0.624; in experiment [9], -0.215 and -0.331; in experiment [10], 0.29 and 0.764. In addition, the z-score in experiment [4] was -1.05 (inactive) and -0.311 (inactive).
